# A selection: hits, their analogues and other compounds. The true share with any hit is near 2.2%.
# Hsp70 act: transcriptional activators of Hsp70 | HeLa Hsp70 promoter luciferase reporter, luminescence; scaled: vehicle 0, proteasome-inhibitor control 100% | activation, % at 10 µM | 200,000 compounds, 0.04% hits;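 active = activation above the mean across all tested compounds plus 3 SD, cutoff set per campaign, cut at about 5.5% in these data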;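 note: 100% = MG132 at 30 µM as the positive control and 0% = DMSO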
# GAA850 FXN act: activators of GAA850 frataxin (FXN) promoter; 360,000 compounds, 0.56% hits; HEK293 lucGAA850 FXN promoter luciferase reporter, 24 h; percent of 10 µM SAHA response; activation, % at 6 µM; AID 540364;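 active = activation above the average of all compounds screened plus 3 SD, cutoff fixed separately per campaign, cut at about 7.5% in these data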;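 note: 0% = DMSO wells and 100% = 10 µM SAHA wells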
# SMARCA2 activ: increases SMARCA2 function in MMTV reporter cells; MG213 cells, MMTV-luciferase reporter, dexamethasone, overnight; 370,000 compounds, 1% hits; AID 652017; activation, % at 9.1 µM; in the data active = activation above about 7.8%;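 note: 0% = vehicle wells and 100% = reference activator wells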
# GalR3 antag: antagonists of human GalR3; O60755; HEK293 GalR3-CNG cAMP membrane potential fluorescence; galR3 body fused to GalR1 C-terminus; 360,000 compounds, 0.44% hits; inhibition, % at 3 µM;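 active = inhibition above the screen-wide average plus 3 SD, cut at about 13% in these data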;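 note: forskolin and galanin both at EC90 stimulate the cells; cAMP rise reported by CNG channel membrane potential dye signal; 0% = forskolin plus galanin with DMSO and 100% = forskolin alone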
# Target sequence (O60755 1-299 limits assumed): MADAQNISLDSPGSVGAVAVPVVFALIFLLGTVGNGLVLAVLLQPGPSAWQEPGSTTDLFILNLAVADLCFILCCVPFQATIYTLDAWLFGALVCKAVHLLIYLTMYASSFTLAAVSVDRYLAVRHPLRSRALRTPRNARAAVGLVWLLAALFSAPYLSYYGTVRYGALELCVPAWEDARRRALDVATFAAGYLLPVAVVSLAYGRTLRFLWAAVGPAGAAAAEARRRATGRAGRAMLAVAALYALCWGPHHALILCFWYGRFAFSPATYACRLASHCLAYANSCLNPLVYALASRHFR
# HIF activator: HIF pathway transcriptional activation. U2OS HRE-luciferase reporter, luminescence; normalized: DMSO 0%, desferrioxamine 100%. activation, % at 7.5 µM (by protocol). 300,000 compounds, 0.32% hits. AID 1910;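 active = mean activation of at least 10% of the iron chelator positive control signal, with at least half of replicates also reaching 10%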
# GAA30 counter: GAA30 FXN promoter activation counter-screen; shares compounds with GAA850 FXN act; activation, % at 6 µM; 1,900 compounds, 66% hits; AID 588350; HEK293 lucGAA30 FXN promoter luciferase, 24 h; DMSO = 0%, 5 µM ipriflavone = 100%;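 active = mean activation above the mean of solvent-only control wells plus 3 SD, cut at about 22% in these data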;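 note: counterscreen of GAA850 promoter hits where activity marks nonselective or luminescence artifacts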
# GAA850 confirm: GAA850 FXN promoter activation confirmation. shares compounds with GAA850 FXN act. HEK293 lucGAA850 FXN promoter luciferase reporter, 24 h; 100% = activation by SAHA. 1,900 compounds, 86% hits. activation, % at 6 µM;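 active = mean activation above a set limit taken from the primary screen, cut at about 8% in these data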;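 note: 0% = DMSO wells and 100% = 10 µM SAHA wells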
# SMARCA2 act conf: confirmation of SMARCA2 (BRM) function activators; shares compounds with SMARCA2 activ; MG213 cells, MMTV-luciferase with dexamethasone, luminescence, overnight; MG213 cells expressing E1A, Rb sequestered; DMSO wells 0%, reference activator 100%; activation, % at 9.1 µM; 3,500 compounds, 30% hits; AID 652260;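 active = activation above its plate's cutoff, the mean activation of tested wells plus 3 SD, cut at about 7.9% in these data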
# GAL4-VP16 Luc: GAL4-VP16 reporter activation counter-screen; 3,500 compounds, 41% hits; HEK293 GAL4-VP16 pG5luc reporter, luciferase luminescence; scaled: DMSO wells 0%, SAHA wells 100%; AID 686939; shares compounds with SMARCA2 activ; activation, % at 9.1 µM;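 active = activation above the solvent-only control well mean plus 3 SD, averaged across control plates, cut at about 5.2% in these data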
# An asterisk follows results filed as active; . = no result shown; ! = not confirmed by another sample.
SMILES,Hsp70 act,GAA850 FXN act,SMARCA2 activ,GalR3 antag,HIF activator,GAA30 counter,GAA850 confirm,SMARCA2 act conf,GAL4-VP16 Luc
Nc1c2ccccc2nc2ccccc12,.,13*!,55*,-7,6,-16,94*,110*,2
c1ccc2nc3c(nc2c1)c1ccccc1n3CCN1CCOCC1,0,12*,11*,-4,3,52*,24*,7.9*,4
Cc1cccc(Nc2c3c(nc4ncnn24)CCC3)c1,0,3,1,5,0,.,.,.,.
Cn1c(-c2ccc(Br)o2)nc2ccccc21,0,5,7,1,2,.,.,.,.
Cc1cccc(OCC(O)Cn2c(=N)n(Cc3ccccc3)c3ccccc32)c1 (stereo not given),.,-3,-6,-1,0,.,.,.,.
CN(c1ccc(NC(=O)Cc2cn(C)c3ccccc23)cc1)c1ccccn1,.,.,-1,-3,.,.,.,.,.
COc1ccc(CCN(C)C(=O)CCc2nnc(-c3ccccc3)o2)cc1OC,0,9.3*,11*,-2,4,110*,31*,13*,7.3*
COc1cc2sc3cc(NCc4ccc(C)o4)ccc3c(=O)c2cc1OC,.,11*,8.7*,-4,.,109*,35*,8.9*,9.3*
Cc1ccc(-c2nc(CN3CCCCC3)cc(CN3CCCCC3)c2O)cc1,0,7.9*,8.2*,-4,0,29*,17*,3,2
O=C(Oc1c(CN2CCOCC2)cc(Cl)c2cccnc12)c1ccccc1Cl,0,13*,19*,-2,-1,3,19*,-1,1
Cc1cc2c([nH]c3ccccc32)c2c1OC(C)(C)C=C2,.,8.2*,8.3*,1,4,124*,46*,14*,7.9*
Cn1c(=NC(=O)c2cccc([N+](=O)[O-])c2)sc2ccccc21,0,9.1*,8.7*,-1,4,120*,36*,6,14*
CCOC(=O)CC[C@H]1CC[C@]2(CCCN(C(=O)C3CCCC3)C2)O1,.,.,-4,.,.,.,.,.,.
CCC(C(=O)Nc1ccccc1N1CCCC1)c1ccccc1Cl (stereo not given),.,.,-3,.,.,.,.,.,.
CN(C)/N=C/C=C1\CC/C(=C\c2ccc(Br)cc2)C1=O,0,0,0,-2,4,.,.,.,.
O=C(/C=C/Sc1ccccc1)c1ccc(Cl)cc1,1,12*,8.1*,-11,4,86*,58*,5,6.4*
N#CCn1cnc2sc(-c3ccccc3)cc2c1=O,0,9.2*,9.1*,2,3,76*,28*,11*,1
CCOc1ccc2nc(C)cc(Nc3cccc([N+](=O)[O-])c3)c2c1,0,7.7*,14*,0,-3,26*,20*,32*,3
O=C(NCCC1=CCCCC1)c1coc(=O)c(Br)c1,1,17*,20*,-6,2,-3,26*,-1,5.5*
COCCCNC(=O)CSc1nnc(-c2ccncc2)n1-c1ccc(OC)cc1,.,.,-2,.,.,.,.,.,.
O=S1(=O)c2ccc(Br)cc2OC[C@@H](Cc2ccccc2)N1Cc1cn(Cc2ccc(Cl)cc2)nn1,.,.,-6,.,.,.,.,.,.

# Source: PubChem BioAssay (several laboratories)
